This is part of a sample that, as a whole, favours compounds with a hit. Of some 83,000 tested, about 20% had one in any assay.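 Single-concentration screen, 48 h exposure, 96-well plates. Endpoint: percent growth. Below 10 = active.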 A number with no mark means an inactive call. Active and inactive are the calls of the source.
Tests used:
Assay in all cases: NCI-60 one-dose screen, 48 h (100 = growth as untreated, 0 = no growth, -100 = all killed)
Conditions in all cases: 10 µM unless noted
SK-MEL-2 melanoma = system: SK-MEL-2 melanoma
EKVX NSCLC = system: EKVX NSCLC
SN12C renal = system: SN12C renal
UO-31 renal = system: UO-31 renal
TK-10 renal = system: TK-10 renal
ACHN renal = system: ACHN renal
CAKI-1 renal = system: CAKI-1 renal
A498 renal = system: A498 renal
CCRF-CEM leukemia = system: CCRF-CEM leukemia
MOLT-4 leukemia = system: MOLT-4 leukemia

| SMILES | growth (SK-MEL-2 melanoma) | growth (EKVX NSCLC) | growth (SN12C renal) | growth (UO-31 renal) | growth (TK-10 renal) | growth (ACHN renal) | growth (CAKI-1 renal) | growth (A498 renal) | growth (CCRF-CEM leukemia) | growth (MOLT-4 leukemia) |
| --- | --- | --- | --- | --- | --- | --- | --- | --- | --- | --- |
| CCOC(=O)c1cc(C(=O)c2cc(OC)c(OC)c(OC)c2)n2ncccc12 | 57.7% | 37.6% | 53.6% | 39.8% | 54% | 51.6% | 38.1% | -5.24% (active) | 11% | 18.5% |
| COc1ccc(C(=O)N2c3ccccc3Sc3ccccc32)c(OC)c1 | 38.3% | 34% | 51.6% | 48.3% | 55.8% | 43.5% | 36.8% | 5.16% (active) | 16.5% | 12% |
| O=C(CN1CCOCC1)Nc1nc(-c2cc3ccccc3oc2=O)cs1 | 114% | 99% | 101% | 70.6% | 154% | 93.1% | 82.4% | 102% | 103% | 104% |
| COc1ccc(Cc2cnc(NC(=O)c3cc(C)oc3C)s2)cc1 | 47.7% | 36.8% | 42.7% | 39.6% | 58% | 40.3% | 25.3% | 16.5% | 29.3% | 19.2% |
| Fc1cnccc1C1CC(c2ccc(N3CCNCC3)cc2)=NN1 (stereo not drawn) | 92.7% | 91% | 89.6% | 77.2% | 123% | 99.9% | 80.6% | 97.2% | 80.8% | 74.2% |
| COC1=CC(c2ccc[nH]2)=N/C1=C\c1[nH]c(C)c(CC(=O)OCc2ccccc2)c1CCC(=O)OCc1ccccc1 | -61.3% (active) | 4% (active) | -15.6% (active) | -89.3% (active) | -21.5% (active) | -30.6% (active) | -15.9% (active) | -54.1% (active) | -0.154% (active) | -10.6% (active) |
| COc1c(B(O)O)cccc1-c1nc2c(F)cc3[nH]ncc3c2c2c1CCCC2 | -6.26% (active) | 7.37% (active) | 15.8% | -1.82% (active) | 16.2% | 0.144% (active) | -28% (active) | -64.6% (active) | 13.9% | 7.73% (active) |
| COc1cc2oc(-c3cccc(NC(=O)c4ccccc4)c3)cc(=O)c2c(OC)c1OC | 76.8% | 103% | 76.2% | 51% | 91.3% | 61.6% | 87.2% | 59.4% | 45.7% | 40.7% |
| COc1cc(OC)c(/C=C/C(=O)c2c(OC)cccc2OC)c(OC)c1 | -14.9% (active) | 42.9% | 24.1% | 28.9% | 33.5% | 19.6% | 14.8% | 21.4% | 16.2% | 18.6% |
| COc1cc2c(c(OC)c1OC)CCC(c1cccc(C(=O)Nc3ccc(C#N)cc3)c1)O2 (stereo not drawn) | 50.7% | 60.1% | 46.6% | 25% | 57.6% |  | 43.4% | 50.8% | 10.5% | -14.4% (active) |
| CS(=O)(=O)c1ccc(-c2cnn3ccc(-c4cccc(S(=O)(=O)C5CC5)c4)nc23)cc1 | 49.4% | 67.4% | 55.3% | 49.8% | 45.8% | 54.7% | 52.2% | 30% | 21.3% | 15.3% |
| O=C(O)c1ccc(-n2cc(/C=N/Nc3ccccc3)c(-c3ccc(F)cc3F)n2)cc1 | 15.4% | 55.2% | 73.1% | 13% | 57.4% | 47.1% | 28.5% | 81.7% | 26.6% | 38.7% |
| O=C(NCCCl)Nc1ncccc1OCc1ccccc1 | 101% | 98.9% | 97% | 94.9% | 88.9% |  | 97.9% | 90% | 106% | 95.3% |
| COC(=O)c1nc(-c2ccccc2)oc1S(=O)(=O)Cc1ccccc1 | 80.2% | 119% | 93.5% | 72.9% | 5.41% (active) |  | 8.14% (active) | 98.1% | -6.08% (active) | -9.29% (active) |
| COc1ccc(/C=C/C(=O)c2ccc(Nc3ccnc4cc(Cl)ccc34)cc2)cc1 | 64.1% | 85.8% | 97.8% | 90% | 141% | 98.8% | 85.1% | 115% | -52.1% (active) | 22.9% |
| CCCCNCCCCCNc1cc(OC)cc2cccnc12 | 106% | 106% | 97.6% | 63.1% | 100% | 100% | 114% | 87.9% | 106% | 100% |
| Cn1cc(-c2nonc2-c2cn(C)c3ccccc23)c2ccccc21 | 35.6% | 40.4% | 43.6% | 40.5% | 62.5% |  | 31.3% | 12.3% | 9.67% (active) | 17.5% |
| COC(=O)c1c(C)c2n(c1C)C(=O)C(c1ccccc1)=C2 | 77.7% | 10.2% | 78.7% | 57.9% | 143% |  | 33.1% | 84.2% | 92.8% | 66.8% |
| O=C1Nc2ccccc2/C1=C/c1nc2ccccc2c(=O)[nH]1 | 103% | 80.6% | 89.5% | 64.4% | 181% |  | 84.2% | 102% | 55.8% | 86% |
| O=C(Nc1cccc(-c2ccc(N3CCOCC3)nn2)c1)Nc1cccc(C(F)(F)F)c1 | 70% | 63.7% | 66.6% | 74.9% | 70.6% |  | 87.9% | 80.3% | 26% |  |
| CSc1nc2ccccc2cc1/C=C1/C=C(c2ccccc2)NC1=O | 81% | 84.9% | 94.1% | 91.9% | 123% |  | 77.9% | 69.9% | 68.8% | 36.3% |
| Fc1cccc(Oc2ccc(Nc3ncnc4ccc(OCCCN5CCOCC5)cc34)cc2Cl)c1 | 93.3% | 20.7% | 82.9% | 30.4% | 26.4% |  | 30.4% | -4.84% (active) | 58.8% | 53.9% |
| Nc1ncnc2c1C(c1ccc(Br)cc1)c1sc3c(F)cccc3c1O2 (stereo not drawn) | 110% | 69.3% | 104% | 64.2% | 119% |  | 79.4% | 114% | 97.8% | 101% |
| O=[N+]([O-])c1cccc(-c2nc3cc4nc5ccccc5[nH]c4cc3n2)c1 | 93.4% | 99.7% | 108% | 84.4% | 105% |  | 104% | 92.1% | 111% | 92.9% |
| CN(C)CCNC(=O)c1cc2c3cc(Cl)ccc3[nH]c2c2ncccc12 | 47.9% | 22.1% | 10.2% | 6.68% (active) | 42.8% |  | 23.8% | 26.7% | -13.2% (active) | -12.4% (active) |
| CNC(=O)c1ccccc1Oc1nc(Nc2cc(OC)c(OC)c(OC)c2)ncc1Br | 1.29% (active) | 55.3% | 75.8% | 33% | 50.5% |  | 37% | -18.3% (active) | 59.5% | 68.6% |
| Cc1ccc(Nc2cc(N)nc(N)n2)cc1Cl | 103% | 67.7% | 104% | 83.4% | 111% |  | 81.6% | 101% | 96.6% | 93.7% |
| O=S(=O)(Nc1ccc(F)cc1F)c1ccc(-c2cnc(C3CC3)o2)cc1 | 36.7% | 41.1% | 42.9% | 40% | 67.2% |  | 25% | -3.02% (active) | 19.3% | 28.3% |
| COC12C=C/C(=C(/C(=O)OCc3ccncn3)C(=O)CCCCCCCCC3(OC)C=C/C(=C(/C(=O)OCc4ccncn4)C(=O)CCCCCCCC1)O3)O2 | 11.6% | -15.5% (active) | -10.7% (active) | -50.7% (active) | 9.83% (active) |  | -28.4% (active) | -86.3% (active) | -15.2% (active) | -7.71% (active) |

— PubChem BioAssay (NCI)
